Results published in PubChem BioAssay (NCATS).
Results filed as inconclusive are left out. Calls of active or inactive are those of the source. Calls come from the whole dose curve; as a rule, active = well fitted curve in the direction sought with a large enough effect; inconclusive = small, poorly fitted or top-dose-only effect, or another doubt; inactive = no such curve, though single readings can be large; an effect the other way counts as inactive or inconclusive.

Experiments:
[1] = system: NIH3T3; test: qHTS assay to identify novel small-molecules to repurpose for Merkel cell carcinoma treatment (AID 1296009); settings: MCC and control cell lines, CellTiter-Glo viability, 72 h; at 44.8 µM (top of the series) unless noted; note: nearly all actives have a fitted effect of over 60% in size
How it was run: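 Cell viability, measured as CellTiter-Glo luminescence, was normalized between DMSO and no-cell wells. The cells had been exposed to 8- or 11-point compound dilutions for 72 hr at 37 degree celsius.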

[2] = system: C33A; test: Primary qHTS to identify gynecologic anti-cancer compounds using libraries of approved drugs and bioactive compounds (AID 1345084); settings: Gynecologic cancer cell panel viability, ATPlite luminescence, 48 h; series mostly up to 57.5 µM; note: % is set by controls: 0 for no effect and ±100 for the full control effect; nearly all actives have a fitted effect of over 55% in size
How it was run: (§1)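 In this quantitative HTS, cell killing is estimated from loss of ATP-dependent luciferase light. Cells see five compound concentrations over a 48 h exposure.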

[3] = system: CAOV3; test: as above; settings: Gynecologic cancer cell panel viability, ATPlite luminescence, 48 h; series mostly up to 57.5 µM
How it was run: as §1

[4] = system: CASKI; test: as above; settings: Gynecologic cancer cell panel viability, ATPlite luminescence, 48 h; series mostly up to 57.5 µM
How it was run: as §1

[5] = system: Es-2; test: as above; settings: Gynecologic cancer cell panel viability, ATPlite luminescence, 48 h; series mostly up to 57.5 µM
How it was run: as §1

[6] = system: HeLa; test: as above; settings: Gynecologic cancer cell panel viability, ATPlite luminescence, 48 h; series mostly up to 57.5 µM
How it was run: as §1

[7] = system: Hek293T; test: as above; settings: Gynecologic cancer cell panel viability, ATPlite luminescence, 48 h, control line for the selectivity index; series mostly up to 57.5 µM
How it was run: as §1

[8] = system: JEG-3; test: as above; settings: Gynecologic cancer cell panel viability, ATPlite luminescence, 48 h; series mostly up to 57.5 µM
How it was run: as §1

[9] = system: OV90; test: as above; settings: Gynecologic cancer cell panel viability, ATPlite luminescence, 48 h; series mostly up to 57.5 µM
How it was run: as §1

[10] = system: PA-1; test: as above; settings: Gynecologic cancer cell panel viability, ATPlite luminescence, 48 h; series mostly up to 57.5 µM
How it was run: as §1

[11] = system: SKOV3; test: as above; settings: Gynecologic cancer cell panel viability, ATPlite luminescence, 48 h; series mostly up to 57.5 µM
How it was run: as §1

[12] = system: Tov-21-G; test: as above; settings: Gynecologic cancer cell panel viability, ATPlite luminescence, 48 h; series mostly up to 57.5 µM
How it was run: as §1

[13] = system: Tov112D; test: as above; settings: Gynecologic cancer cell panel viability, ATPlite luminescence, 48 h; series mostly up to 57.5 µM
How it was run: as §1

CC(=O)O[C@@H]1[C@@H](O)[C@H](C)O[C@@H](O[C@H]2[C@@H]3C=CO[C@@H](O[C@@H]4O[C@H](CO)[C@@H](O)[C@H](O)[C@H]4OC(C)=O)[C@@H]3[C@@]3(CO)O[C@@H]23)[C@@H]1OC(=O)/C=C/c1ccc(O)cc1
inactive: outcome [1] inactive [at 17.4 µM] | Potency [2] | Potency [3] | outcome [4] | Potency [5] | Potency [6] | Potency [7] | Potency [8] | Potency [9] | Potency [10] | Potency [11] | Potency [12] | Potency [13]

O=C(/C=C/c1ccc(O)cc1)O[C@H]1[C@H](OC2CCCCC2O)O[C@H](CO)[C@@H](O)[C@@H]1O (stereo not given in full)
inactive: outcome [1] inactive [at 17.4 µM] | Potency [2] | Potency [3] | outcome [4] | Potency [5] | Potency [6] | Potency [7] | Potency [8] | Potency [9] | Potency [10] | Potency [11] | Potency [12] | Potency [13]

O=C(NC1CCN(CC(F)(F)F)CC1)c1ccc(-c2cccc(F)c2)nc1
inactive: outcome [1] | Potency [2] | Potency [3] | outcome [4] | Potency [5] | Potency [6] | Potency [7] | Potency [8] | Potency [9] | Potency [10] | Potency [11] | Potency [12] | Potency [13]

CC1(C)CC[C@]2(C(=O)O[C@@H]3O[C@H](CO)[C@@H](O)[C@H](O)[C@H]3O)CC[C@]3(C)C(=CCC4[C@@]5(C)C[C@@H](O)[C@H](O)[C@@](C)(CO)C5[C@H](O)C[C@]43C)C2C1 (stereo not given in full)
inactive: outcome [1] inactive [at 17.4 µM] | Potency [2] | Potency [3] | outcome [4] | Potency [5] | Potency [6] | Potency [7] | Potency [8] | Potency [9] | Potency [10] | Potency [11] | Potency [12] | Potency [13]

Nc1ncnc2c1C(=O)N(c1ccc(C3CCC(CC(=O)O)CC3)cc1)CCO2 (stereo not given)
inactive: outcome [1] | Potency [2] | Potency [3] | outcome [4] | Potency [5] | Potency [6] | Potency [7] | Potency [8] | Potency [9] | Potency [10] | Potency [11] | Potency [12] | Potency [13]

CC1(C)[C@H]2C[C@H](C/C=C\CCCC(=O)O)[C@@H](NC(=O)c3csc4ccc(O)cc34)[C@@H]1C2
inactive: outcome [1] | Potency [2] | Potency [3] | outcome [4] | Potency [5] | Potency [6] | Potency [7] | Potency [8] | Potency [9] | Potency [10] | Potency [11] | Potency [12] | Potency [13]

C[C@H]1[C@H](C)C[C@@H](C(=O)O)C2CC[C@]3(C)C(=CC[C@@H]4[C@@]5(C)CC[C@H](O)C(C)(C)[C@@H]5CC[C@]43C)[C@@H]21 (stereo not given in full)
inactive: outcome [1] | Potency [2] | Potency [3] | outcome [4] | Potency [5] | Potency [6] | Potency [7] | Potency [8] | Potency [9] | Potency [10] | Potency [11] | Potency [12] | Potency [13]

COc1cc(/C=C/C(=O)O[C@H]2[C@H](O)[C@@H](CO)O[C@@]2(CO)O[C@H]2O[C@H](CO)[C@@H](O)[C@H](O)[C@H]2O)cc(OC)c1O
inactive: outcome [1] inactive [at 17.4 µM] | Potency [2] | Potency [3] | outcome [4] | Potency [5] | Potency [6] | Potency [7] | Potency [8] | Potency [9] | Potency [10] | Potency [11] | Potency [12] | Potency [13]

COc1ccc(CCC(=O)O)c(O[C@@H]2O[C@H](CO)[C@@H](O)[C@H](O)[C@H]2O)c1
inactive: outcome [1] | Potency [2] | Potency [3] | outcome [4] | Potency [5] | Potency [6] | Potency [7] | Potency [8] | Potency [9] | Potency [10] | Potency [11] | Potency [12] | Potency [13]

C/C=C(\C)C(=O)OC[C@H]1O[C@@H](O[C@H]2[C@@H](O[C@H]3O[C@H](COC(=O)/C(C)=C/C)[C@@H](O)[C@H](O)[C@H]3O[C@@H]3O[C@H](CO)[C@@H](O)[C@H](OC(=O)/C(C)=C/C)[C@H]3O)O[C@H](COC(=O)/C(C)=C/C)[C@@H](O)[C@@H]2O)[C@H](O)[C@@H](O)[C@@H]1O
inactive: outcome [1] inactive [at 9.27 µM] | activity change, negative = cytotoxicity [2] 12.3% [at 11.6 µM] | activity change, negative = cytotoxicity [3] 5.53% [at 11.6 µM] | activity change, negative = cytotoxicity [4] -1.71% [at 11.6 µM] | activity change, negative = cytotoxicity [5] 4.24% [at 11.6 µM] | activity change, negative = cytotoxicity [6] -5.55% [at 11.6 µM] | activity change, negative = cytotoxicity [7] 8.78% [at 11.6 µM] | activity change, negative = cytotoxicity [8] 2.17% [at 11.6 µM] | activity change, negative = cytotoxicity [9] -2.51% [at 11.6 µM] | activity change, negative = cytotoxicity [10] -18.4% [at 11.6 µM] | activity change, negative = cytotoxicity [11] 3.76% [at 11.6 µM] | activity change, negative = cytotoxicity [12] 2.42% [at 11.6 µM] | activity change, negative = cytotoxicity [13] 2.79% [at 11.6 µM]
